In PubChem BioAssay:
The source made the active and inactive calls.

Key:
Albumin (Bos taurus) = Albumin (Bos taurus) (UniProt P02769); test: compounds binding labelled BSA control protein – biochemical, small-molecule microarray, Alexa647 label, 635/667 nm fluorescence, artefact control for SMM control protein annotation, profiling panel (AID 1118); settings: BSA-A647 binding, fluorescence 635 nm, higher = more signal;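 note: score merges 667 nm emission intensity and signal-to-noise per printed compound spot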
Chain of Albumin (Bos taurus) (P02769 whole entry, looked up): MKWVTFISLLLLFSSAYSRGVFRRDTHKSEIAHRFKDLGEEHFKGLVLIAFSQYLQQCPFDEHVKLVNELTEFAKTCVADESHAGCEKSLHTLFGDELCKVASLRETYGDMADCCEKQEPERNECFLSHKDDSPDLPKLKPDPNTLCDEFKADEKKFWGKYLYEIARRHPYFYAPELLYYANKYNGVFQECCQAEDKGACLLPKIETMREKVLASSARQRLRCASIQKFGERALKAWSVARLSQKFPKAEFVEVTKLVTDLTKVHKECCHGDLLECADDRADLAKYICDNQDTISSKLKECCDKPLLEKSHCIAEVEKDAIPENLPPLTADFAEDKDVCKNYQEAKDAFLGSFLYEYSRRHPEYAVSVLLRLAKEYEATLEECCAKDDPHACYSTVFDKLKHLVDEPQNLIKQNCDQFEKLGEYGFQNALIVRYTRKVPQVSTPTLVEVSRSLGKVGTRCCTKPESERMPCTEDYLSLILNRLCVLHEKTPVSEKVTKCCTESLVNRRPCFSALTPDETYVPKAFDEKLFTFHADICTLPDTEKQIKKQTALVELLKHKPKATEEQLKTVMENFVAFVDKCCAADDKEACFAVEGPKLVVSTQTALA

[1] = probe aXIP binding to arrayed compounds – biochemical, NeuroSMM set, 635/667 nm fluorescence, primary screen (AID 1119); settings: small-molecule microarray, higher = more signal, called active from +8 up or from −8 down;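 note: probe is the protein aXip251-270 applied at 1 µg/mL to compound-printed slides; binding of probe to printed compounds measured as 667 nm fluorescence plus signal to noise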
[2] = probe aNOTCH3 binding on compound microarray – biochemical, small-molecule microarray, 635/667 nm fluorescence, primary screen (AID 1120); settings: higher = more signal;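 note: probe is a biotin-tagged antibody raised against NOTCH3 rather than NOTCH3 protein; score merges spot fluorescence near 667 nm with spot signal to noise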
[3] = probe aNOTCH2 binding on compound microarray – biochemical, small-molecule microarray, 635/667 nm fluorescence, primary screen (AID 1121); settings: higher = more signal;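 note: score merges feature fluorescence read at 667 nm with its signal to noise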
[4] = biological target: Carbonic anhydrase 2 (Homo sapiens) (UniProt P00918); test: compounds binding carbonic anhydrase 2 – biochemical, small-molecule microarray, Alexa647-labelled CAII, profiling panel (AID 1122); settings: CAII-A647 binding fluorescence, higher = more signal
[5] = COS7 lysate on small-molecule microarray, probe aHis, 635 nm (AID 1123); settings: COS7 cell lysate, fluorescence, higher = more signal;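 note: z-score combines 667nm fluorescence intensity with signal-to-noise per printed compound spot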
[6] = probe aLAP1 signal on lysate-treated microarray – cell lysate, small-molecule microarray, COS7 lysate, primary screen (AID 1124); settings: probe aLAP1, fluorescence, higher = more signal;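 note: lysate comes from COS7 cells expressing LAP1 and is applied at 0.3 µg/mL; score merges spot fluorescence near 667 nm with signal-to-noise over triplicate slides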
Sam68 (KHDRBS1) = test: compounds binding KHDRBS1 protein – biochemical, small-molecule microarray, 635 nm fluorescence, primary screen (AID 1125); settings: higher = more signal;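 note: score merges 667 nm channel intensity with signal to noise over triplicate slides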
[7] = tested on: Chordin-like protein 2 (CHRDL2); test: compounds binding chordin-like 2 – biochemical, small-molecule microarray, 635 nm fluorescence, primary screen (AID 1126); settings: fluorescence 635 nm, higher = more signal;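 note: printed compound slides probed with Chrdl2 protein at 4 µg/mL for 1 h at 4 C; score merges 667 nm emission intensity with signal to noise over three replicate slides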
[8] = biological target: Concanavalin-A (Canavalia ensiformis) (UniProt P02866); test: compounds binding concanavalin A lectin – biochemical, small-molecule microarray, Alexa647 label, 635 nm, artefact control for SMM control protein annotation, primary screen (AID 1127); settings: ConA-A647 binding fluorescence, higher = more signal;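 note: z combines 667 nm emission intensity with signal-to-noise across three replicate slides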
Chain of Concanavalin-A (Canavalia ensiformis) (P02866 whole entry, looked up): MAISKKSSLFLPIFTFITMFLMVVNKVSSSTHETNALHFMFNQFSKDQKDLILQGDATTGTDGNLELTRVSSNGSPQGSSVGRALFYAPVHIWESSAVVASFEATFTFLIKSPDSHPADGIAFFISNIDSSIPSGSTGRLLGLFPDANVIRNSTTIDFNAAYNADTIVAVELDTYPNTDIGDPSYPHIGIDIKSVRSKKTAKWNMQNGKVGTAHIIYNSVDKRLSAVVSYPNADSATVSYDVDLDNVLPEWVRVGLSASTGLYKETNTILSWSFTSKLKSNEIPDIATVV

Compound	composite z-score (Albumin (Bos taurus))	composite Z-score [1]	composite z-score [2]	composite z-score [3]	composite z-score [4]	composite z-score [5]	composite z-score [6]	composite z-score (Sam68 (KHDRBS1))	composite z-score [7]	composite z-score [8]
COC(=O)C(CC#Cc1ccc2c(c1)[C@]1(C(=O)N2)[C@H](C(=O)N2CCCCCCC2)[C@H]2C(=O)O[C@H](c3ccccc3)[C@H](c3ccccc3)N2[C@@H]1c1ccc(O)cc1)C(=O)OC	-0.264	0.448 (inactive)	-0.379	-0.0829	-0.59	-0.437	0.39	-0.92	-1.32	0.266
CC(C)=C1C(=O)C(c2ccccc2)=C2CN3C(=O)N(CCc4ccccc4)C(=O)[C@]3(Cc3ccccc3)[C@H]21	0.0673	0.548 (inactive)	-0.0209	0.224	0.204	0.572	-0.14	-1.59	-2.04	-1.18
COCCOC(=O)N1C(=O)[C@@]2(c3cc(C#CC4=CCCCC4)ccc31)[C@H](c1ccc(O)cc1)N1[C@H](c3ccccc3)[C@H](c3ccccc3)OC(=O)[C@H]1[C@@H]2C(=O)N1CCCCCCC1	-0.645	1.69 (inactive)	0.112	-0.122	0.425	0.129	0.135	1.29	0.729	1.12
C=C(CCCC)/C(=C/C[C@H](OC(=O)c1ccncc1)c1cccc(OCCO)c1)c1cc(C(=O)OC)ccc1OC	-0.2	-0.331 (inactive)	0.074	-0.131	0.0309	1.09	-0.132	0.711	0.363	0.724
COc1ccc([Si](C)(C)[C@@H]2[C@@H](CCO)O[C@]3(C(=O)N(Cc4ccccc4)c4ccccc43)[C@H]2C)cc1	0.152	0.158 (inactive)	-0.113	-0.125	-0.0193	0.141	0.0521	0.555	-0.0822	0.421
CCOC(=O)C[C@H]1[C@H](OC(=O)c2cc3ccccc3oc2=O)[C@@H](NC(=O)C2CCCCC2)c2cc(OCCCO)ccc2N1C(=O)c1ccc2ccccc2n1	0.596	-0.0789 (inactive)	-0.0311	-0.115	0.0744	0.801	-0.108	1.06	0.544	0.953
COC(=O)c1ccc(C#CC(NP(=O)(c2ccccc2)c2ccccc2)c2ccccc2)cc1 (stereo not given)	1	0.444 (inactive)	0.272	0.335	1.1	2.59	-0.0375	1.08	1.49	1.15
COC(=O)C1=CC(c2ccc(CO)cc2)=CC(C2CC2)N(Cc2sc3ccccc3c2Cl)C=C1C(=O)OC (stereo not given)	0.971	0.152 (inactive)	0.3	0.101	0.866	2.78	0.58	1.31	0.185	1.16
CO[C@H]1O[C@H](CO)[C@@H](OC(=O)Nc2ccc(Oc3ccccc3)cc2)[C@H](OC(=O)Nc2ccccc2-c2ccccc2)[C@H]1OC(=O)Nc1ccccc1-c1ccccc1	0.892	-0.0478 (inactive)	0.289	-0.0519	0.442	2.68	1.26	1.31	0.203	1.18
O=C1c2ccccc2[C@](Cc2ccccc2I)(C(=O)NCc2ccccc2)[C@H](c2ccc(CO)cc2)N1Cc1ccccc1C(F)(F)F	0.609	-0.342 (inactive)	-0.253	-0.11	0.631	1.37	0.595	0.514	-1.84	-0.32
CCCNC(=O)[C@@]1(Sc2ccc(C)cc2)CC(=O)N(Cc2ccccc2Cl)[C@@H]1c1ccc(CO)cc1	0.694	0.165 (inactive)	0.308	-0.0906	0.572	1.67	1.2	1.31	0.725	1.12
[N-]=[N+]=NCc1ccccc1C[C@@]1(C(=O)N2CCOCC2)N=C(c2ccc(OCCCO)cc2)O[C@@H]1c1ccccc1N=[N+]=[N-]	1.02	-0.188 (inactive)	0.402	0.0753	0.771	2.48	0.358	1.3	-1.07	1.18
CO[C@H]1COC(=O)CC=C[C@H](C)[C@@H](OC)COC(=O)[C@H](Cc2ccccc2)NC(=O)CC=C[C@@H]1C	-2.12	0.699 (inactive)	-0.132	-0.0743	-0.961	-0.566	-0.287	-0.777	1.46	-2.53
O=C(NCc1ccccc1)[C@@]1(CCS(=O)(=O)c2ccccc2)COC(c2ccc(OCCCO)cc2)=N1	0.514	0.294 (inactive)	0.291	0.0539	0.808	3.01	0.72	1.3	-0.696	1.17
COc1cc(Cc2cc3c(c(CCc4ccccc4)n2)[Si](C(C)C)(C(C)C)OC3)cc(OC)c1OC	-0.237	-0.334 (inactive)	-0.0697	-0.165	0.0001	-0.177	-0.0868	-0.0118	0.182	0.255
COC(=O)C[C@H]1O[C@]2(C(=O)N(C)c3ccccc32)[C@@H](C)[C@@H]1[Si](C)(C)c1ccc(OC)cc1	0.163	-0.211 (inactive)	0.0185	-0.135	0.158	0.342	0.494	0.567	0.291	0.598
CCCC=C(CCC)[C@@H](NC(=O)c1ccc(C(F)(F)F)cc1)c1ccccc1	-0.0332	0.0895 (inactive)	0.191	-0.0007	0.104	1.29	-0.805	0.989	-0.815	0.483

Compound	composite z-score (Albumin (Bos taurus))	composite Z-score [1]	composite z-score [2]	composite z-score [3]	composite z-score [4]	composite z-score [5]	composite z-score [6]	composite z-score (Sam68 (KHDRBS1))	composite z-score [7]	composite z-score [8]
Cc1ccc(S[C@]2(C(=O)O)CC(=O)N(Cc3cc(C(F)(F)F)cc(C(F)(F)F)c3)[C@@H]2c2ccc(CO)cc2I)cc1	0.372	1.54 (inactive)	-0.243	-0.154	0.0858	0.0199	-0.439	0.456	-1.02	0.226
C=C[C@H](OC)[C@@H](OC(=O)Nc1ccc(SC)cc1)c1ccc(OC)c(O)c1	-1.37	0.157 (inactive)	-0.403	-0.183	0.1	0.677	-0.245	0.347	-0.998	-0.473
[N-]=[N+]=NCc1ccccc1C[C@@]1(C(=O)O)N=C(c2ccc(OCCCO)cc2)O[C@@H]1c1ccccc1N=[N+]=[N-]	0.855	0.198 (inactive)	0.328	-0.0424	0.726	2.05	0.497	1.3	-0.256	0.421
C=C(CCCC)C(=O)CC[C@@H](OC(C)=O)c1ccccc1OCCO	-0.993	2.25 (inactive)	-0.13	-0.117	0.638	-0.429	1.23	-0.665	-0.646	-1.43
C=CCNC(=O)[C@H]1[C@@H]2C(=O)O[C@@H](c3ccccc3)[C@@H](c3ccccc3)N2[C@@H](c2ccccc2OCCO)[C@]12C(=O)N(C(=O)OCCOC)c1ccc(C#CCNC(N)=O)cc12	0.676	-0.0888 (inactive)	0.0379	-0.101	0.555	1.94	1.3	1.29	-0.246	1.14
O=C/C=C/c1ccc(/C=C/c2ccccc2)cc1	-0.435	-0.738 (inactive)	-0.25	-0.175	-0.147	-0.792	0.103	-1.22	0.95	-0.342
COCCOC(=O)N1C(=O)[C@@]2(c3cc(C#CCCO)ccc31)[C@H](C(=O)N1CCCCCCC1)[C@H]1C(=O)O[C@H](c3ccccc3)[C@H](c3ccccc3)N1[C@@H]2c1ccc(O)cc1	0.792	0.516 (inactive)	0.715	0.102	0.731	2.81	0.837	1.29	0.279	1.11
CCN1C(C)=C(C(=O)OC)[C@@H](c2ccccc2)N2C(=O)[C@@]3(C(=O)OC)O[C@@]12[C@@H]1C(=O)N(C)C(=O)[C@@H]13	0.216	0.0523 (inactive)	0.19	-0.141	0.752	0.32	0.164	0.686	1.01	0.418
COC(=O)[C@@]1(Cc2ccccc2)[C@H]2c3cc(C(=O)N4CCCC4)n(CCN4CNCC4=O)c3C[C@H]2CN1C(=O)c1ccccc1	0.963	0.0178 (inactive)	0.119	-0.173	0.924	3.04	0.808	0.28	-0.634	1.2
C=C(COC)/C(=C/C[C@H](OC(C)=O)c1ccc(OCCO)cc1)c1cnc2ccccc2c1	0.0916	-0.0473 (inactive)	0.196	-0.108	0.797	0.193	-0.0578	1.27	1.24	1.05
C=CCC1=C[C@H]2[C@H]([C@@H]3C=C[C@]2(CC=C)C(=O)[C@]32CO2)[C@@]2(CO2)C1=O	-0.44	0.528 (inactive)	0.519	0.082	-0.262	0.104	-0.0222	-0.56	1.54	-1
O=C(NCc1ccccc1)[C@@]1(Cc2ccccc2)COC(c2ccc(OCCCO)cc2)=N1	0.48	-0.179 (inactive)	0.0539	-0.0063	0.504	1.71	0.144	0.682	-0.594	0.865
CC/C=C/C(=O)N(C[C@@H]1CCCO1)[C@@H]1CC(C(=O)NCCO)=C[C@H](Oc2c(I)cc(CO)cc2OC)[C@H]1O	0.74	0.465 (inactive)	0.0208	-0.103	0.721	1.42	0.739	0.787	-0.355	-0.629
COc1ccc(CCNC(=O)[C@@]2(c3ccc([N+](=O)[O-])cc3)CC(=O)N(C(C)C)[C@@H]2c2ccc(CO)cc2)cc1	0.0638	0.265 (inactive)	-0.331	-0.154	0.748	0.462	0.451	-0.549	-2.5	-0.895
CCC1=C2CN(Cc3ccccc3Br)[C@@H]([C@@H](O)Cc3ccccc3)C2C=CCC1 (stereo not given in full)	0.714	1.22 (inactive)	-0.0277	-0.123	0.366	1.01	-0.0566	1.3	0.611	0.646
C=C(/C(=C/C[C@@H](OC(=O)c1ccncc1)c1ccc(CO)o1)c1cnc2ccccc2c1)C(C)C	0.485	0.0431 (inactive)	0.0225	-0.132	0.557	0.606	0.367	1.3	1.21	1.17
